Laboratory results published in PubChem BioAssay AID651822 (The Scripps Research Institute Molecular Screening Center, 2012).
Among all 2,300 compounds or so, about 970 (42%) were called active. The set was probably picked from earlier hits. Not all results are given here. A number with no mark means an inactive call. Cut-off read from the data, not from the text of the source: active = inhibition above about 4.5%; inactive = the rest.

tested on: Methionine sulfoxide reductase A (Bos taurus); assay: bovine MsrA inhibitors, retest, confirmation, biochemical, absorbance, HTS (AID 651822); conditions: purified bovine MsrA, absorbance read-out; at 15.5 µM; active compounds read high;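 note: coupled to thioredoxin reductase with NADPH and selenocystamine and DMSO as substrate; 0% = vehicle only and 100% = full effect of reference inhibitor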

SMILES	inhibition
COc1cccc(/C(C)=N/Nc2ncc(Cl)cc2Cl)c1	5.95% (active)
Cc1ccc(N2CCN(C3=NC(=O)/C(=C\c4cccs4)S3)CC2)cc1	1.26%
O=C1/C(=C\Nc2ccccc2)CCN1c1ncccn1	6.98% (active)
COc1ccc(/C=C2\N=C3CCCN3C2=O)cc1	2.42%
Cc1ccc(Nc2ccc(C(N)=O)cc2[N+](=O)[O-])cc1	5.43% (active)
Cc1cc(C(=O)N/N=C/c2ccc(O)c([N+](=O)[O-])c2)c(C)n1-c1ccc(F)cc1	4.12%
COc1ccc(C2=NS(=O)(=O)N(C)C(C(=O)N3CCCCC3)=C2)cc1	3.33%
COc1ccc(C(=O)CSc2nc(C)cc(C)n2)cc1[N+](=O)[O-]	7.55% (active)
CCc1nnc(NS(=O)(=O)c2ccc(NC(=S)NC(=O)/C=C/c3cccs3)cc2)s1	4.14%
CC(Nc1ccc([N+](=O)[O-])cc1[N+](=O)[O-])c1ccccc1 (stereo not given)	32.3% (active)
CC(=O)N1N=C(c2ccncc2)OC1(Cc1ccccc1)Cc1ccccc1	9.69% (active)
Cc1cc(C(=O)N/N=C/c2ccc(N3CCOCC3)cc2)c(C)o1	3.45%
Cc1ccc(CC2(C)C(=O)Nc3ccc(OC(F)(F)F)cc32)cc1 (stereo not given)	8.12% (active)
CC(=O)c1ccc(N2CCN(C(=O)c3ccc4nc[nH]c4c3)CC2)cc1	3.02%
O=C(O)c1cccc(NC(=S)N/N=C/c2c[nH]c3ccccc23)c1	5.97% (active)
Cc1cc(C)nc(S/C=C/C(=O)c2ccccc2)n1	4.29%
CCOc1cc(/C=N/NC(=O)c2c(C)nc3ccc(Cl)cn23)ccc1O	4.5%
Cc1oc2c(c1C(=O)N1CCOCC1)C(=O)c1ccccc1C2=O	15.3% (active)
CC(/C=N/NC(=O)c1ccncc1)=C\c1ccco1	6.11% (active)
O=Cc1cn(-c2ccccc2)nc1-c1ccccn1	5.38% (active)

SMILES	inhibition
CCOC(=O)C/C(C)=N\Nc1ccc([N+](=O)[O-])cc1[N+](=O)[O-]	9.34% (active)
CC(=O)Nc1ccc(S(=O)(=O)Oc2ccc(/C=N/N=C3/NC(=O)C(CC(=O)O)S3)cc2)cc1 (stereo not given)	2.79%
CCOc1cc(/C=N/NC(=O)c2ccc(CSc3nncn3C)cc2)ccc1OCC(=O)N1CCOCC1	3.67%
Nc1nnnn1CC(=O)N/N=C/c1ccc(-c2cccc(Cl)c2)o1	3.45%
C=CCNC(=S)N/N=C/c1ccc(C)s1	5.29% (active)
Cc1cccc(-n2c(O)c(C=Nc3ccccc3N)c(=O)[nH]c2=O)c1	3.07%
COc1ccc(-c2ccc(Nc3ccc(S(=O)(=O)N4CCCC4)cc3)nn2)cc1OC	4.64% (active)
NC(=S)N/N=C/c1ccc([N+](=O)[O-])cc1	4.55% (active)
CC(=O)c1ccc(N2CCN(CC(=O)Nc3ccccc3N3CCOCC3)CC2)cc1	1.04%
O=C(N/N=C/c1ccc2c(c1)OCO2)c1ccc(Cn2cc([N+](=O)[O-])cn2)o1	4.56% (active)
Cc1n[nH]c(=O)nc1N/N=C/c1cccs1	3.61%
COc1cc(C2C(C(=O)c3sc(C)nc3C)=C(O)C(=O)N2CCN(C)C)cc(OC)c1OC (stereo not given)	9.08% (active)
CC(=O)Nc1ccc(/C=N/NC(=O)c2cccs2)cc1	3.39%
CCOc1ccc(/C=C(/C#N)c2nnc(N3CCOCC3)n2-c2ccccc2)cc1OC	2.86%
Cc1ccc(/C=N/NC(=S)NC2CCCCC2)o1	4.23%
CC(N=Cc1nc(-c2ccccc2)oc1O)c1ccccc1 (stereo not given)	3.02%
Oc1ccc(/C=N/Nc2ccc(C(F)(F)F)cn2)cc1O	4.15%
O=C(O)c1ccc(N/N=C/c2cn(-c3ccccc3)nc2-c2cccs2)cc1	5.22% (active)
CCOC(=O)c1c(C(C#N)C#N)cc(C)nc1C	5.34% (active)
Cc1ccc(N2C(=O)CN=C2Nc2nc(C)cc(C)n2)cc1	4.56% (active)

SMILES	inhibition
COc1ccccc1C(=O)N/C(=C/c1ccc2c(c1)OCO2)C(=O)Nc1cccc(C(=O)O)c1	3.23%
CCOc1ccc2[nH]c(C(=O)N/N=C/c3cccc(OC)c3OC)cc2c1	3%
NC(=O)c1ccc(Nc2ccc3c(c2)CCC3)c([N+](=O)[O-])c1	12% (active)
CNC(=O)/C(=C\C=C\c1ccccc1)NC(=O)c1ccc([N+](=O)[O-])cc1	4.89% (active)
COc1ccc(S(=O)(=O)c2c[nH]c(=S)[nH]c2=O)cc1Cl	2.06%
O=S1(=O)N=C(N(CCO)/N=C/c2ccccc2F)c2ccccc21	2.79%
Cc1cccc2cc(C#N)c(N3CCCC3)nc12	7.09% (active)
CCn1cc(/C=C(\NC(=O)c2ccc(C)cc2)C(=O)NCCN2CCOCC2)c2ccccc21	1.62%
CN(c1ccccc1)S(=O)(=O)c1ccc2[nH]c(=O)[nH]c2c1	9.47% (active)
COCCNC(=S)N/N=C/c1c(C)[nH]c2ccccc12	4.03%
COc1ccc(/C=N/n2nnnc2N)cc1OC	2.84%
C(=N/Nc1cc(N2CCOCC2)nc(N2CCOCC2)n1)/c1ccccc1	2.4%
Cc1ccc(S(=O)(=O)N(C)c2ccc(OCC(=O)OCc3ccc(C#N)cc3)cc2)cc1	5.74% (active)
COc1ccc(/C=C/C(=O)NC(=S)N2CCCC(C(N)=O)C2)cc1 (stereo not given)	6.19% (active)
O=C(CNC(=O)C1COc2ccccc2O1)N/N=C/c1cc(Br)c(O)c(Br)c1 (stereo not given)	7.08% (active)
Cc1ccc(Cl)cc1-c1ccc(/C=N/n2cnnc2)o1	3.18%
CCN(CC)C(=O)c1sc(NC(=O)c2ccco2)c(C#N)c1C	3.8%
CC1CCCCN1S(=O)(=O)c1ccc(C(=O)Nc2nnc(-c3cccs3)o2)cc1 (stereo not given)	2.45%
CCCc1nc(SCC(=O)N2CCCC2)c2c(=O)n(C)c(=O)n(C)c2n1	4.83% (active)
CCc1nnc(NC(=O)/C=C/c2ccc(C)o2)s1	6.27% (active)
